HTT ATP protect: Huntington cell model cytoprotection by ATP luminescence | PC12 HTT-Q103 induced, cytoprotection, ATP luminescence, 40 h | Potency, µM (top dose mostly 56.4 µM), for the others: cytoprotection (ATP increase), most hits filed as activators | 230,000 compounds, 0.14% hits; also: potency is read from the fitted curve at half-maximal effect; % of control where 0% means no effect; nearly all actives have a fitted effect of over 45% in size
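Compounds were screened for protection of PC12 cells against cell death after tebufenozide induction (100 nM final) of mutant Huntingtin exon 1 (Q103) fused to GFP.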
IMPase cell inh: IMPase inhibition in cells. CHO-M1 cells, IP1 accumulation, HTRF TR-FRET ratio. inhibition (IP1 accumulation), % at 46.1 µM. 120,000 tested, under 10 active; active = well fitted curve in the direction sought with a large enough effect in the signal ratio, not every such curve was filed as active; inconclusive = small, poorly fitted or top-dose-only effect, or a change in a side signal; inactive = no such curve, though single readings can be large or run the other way; the % refers to the signal ratio;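 also: cells stimulated with carbachol in lithium chloride buffer; plate controls were DMSO basal wells for no effect and reference inhibitor wells for full effect; higher means more IMPase inhibition seen as more IP1 and lower FRET ratio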
Target sequence (P97697 whole entry, looked up): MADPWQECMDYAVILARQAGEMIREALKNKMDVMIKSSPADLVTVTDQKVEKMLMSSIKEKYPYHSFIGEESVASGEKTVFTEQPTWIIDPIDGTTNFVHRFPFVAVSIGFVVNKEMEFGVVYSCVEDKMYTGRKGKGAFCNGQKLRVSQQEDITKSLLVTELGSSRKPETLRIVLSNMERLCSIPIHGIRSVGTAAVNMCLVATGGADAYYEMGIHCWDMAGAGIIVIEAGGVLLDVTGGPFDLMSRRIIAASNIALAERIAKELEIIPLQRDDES
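Carbachol-driven Gq signalling in CHO-M1 cells (2000/well) generates IP1. Compounds that block IMPase raise IP1 and so reduce the FRET signal from Eu-anti-IP1 and d2-IP1 after a 10 min room-temperature lysis.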
NPSR antag: blocks cAMP signaling of the human neuropeptide S receptor; Q6W5P4; CHO-NPSR cells, cAMP TR-FRET, antagonist mode; Potency, µM (top dose mostly 38.3 µM), inactives show at the highest dose activity change, negative = inhibition, usual class: inhibitors; 220,000 compounds, 1% hits; also: potency is read from the fitted curve at half-maximal effect; % is scaled to controls: 0 for no effect and ±100 for the full control effect; nearly all actives have a fitted effect of over 50% in size
Target sequence (Q6W5P4 whole entry, looked up): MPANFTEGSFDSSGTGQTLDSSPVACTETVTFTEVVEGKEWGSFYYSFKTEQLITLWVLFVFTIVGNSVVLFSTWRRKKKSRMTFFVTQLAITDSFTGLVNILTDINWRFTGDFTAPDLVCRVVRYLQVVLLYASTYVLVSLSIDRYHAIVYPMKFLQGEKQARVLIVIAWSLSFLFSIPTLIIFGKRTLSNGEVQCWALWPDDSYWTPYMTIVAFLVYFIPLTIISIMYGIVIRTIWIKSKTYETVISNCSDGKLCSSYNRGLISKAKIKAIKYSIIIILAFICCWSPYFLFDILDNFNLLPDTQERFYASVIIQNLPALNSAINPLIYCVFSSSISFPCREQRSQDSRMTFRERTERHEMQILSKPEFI
HTT aggregate: inhibitors of mutant huntingtin aggregate formation in PC12 cells. PC12 HttQ103-GFP aggregates, Acumen cytometry, 40 h. Potency, µM (doses to about 46.1 µM), inactives show at the top dose activity change, negative = inhibition, usual class: inhibitors. AID 1688. 220,000 compounds, 1.1% hits; also: potency is read from the fitted curve at half-maximal effect; % is scaled to controls: 0 for no effect and ±100 for the full control effect; nearly all actives have a fitted effect of over 60% in size
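Quantitative HTS on tebufenozide-induced (100 nM) PC12 cells stably expressing polyQ103 Huntingtin exon 1–GFP. Reduction of bright GFP aggregates, detected by laser scanning cytometry after lysis, identified actives across the titration.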
PNC assembly inh: blocks assembly of the perinucleolar compartment; PC3M PTB-GFP, PNC prevalence imaging, 16 h; active compounds read low; activity change (PNC), negative = inhibition, % at 10 µM; 140,000 compounds, 3.1% hits; AID 2417;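 active = readout at or below -70, meaning at least 70% loss of cells showing the perinucleolar compartment, a nuclear body marking cancer cells; inconclusive = readout between -30 and a set limit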;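 also: plate controls were DMSO wells for no effect and camptothecin positive control wells for full effect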
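PC3M cells stably expressing PTB-GFP, 750–1000 cells/well, treated 16 h at 37 °C with compound (23 nl of library stock), in duplicate. After paraformaldehyde fixation and Hoechst stain, imaged at 20x; PNC prevalence scored by image analysis.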
IMPase Li cell: cell-permeable IMPase inhibitors with lithium potentiation; 210,000 compounds, 0.35% hits; AID 1457; Potency, µM (titrated, usually from 59.4 µM), inactives show at the top dose activity, negative = IMPase inhibition, actives largely listed as inhibitors; CHO-M1 cells, IP1 TR-FRET (IP-One), carbachol + lithium;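 also: IP1 builds up when IMPase is blocked and the TR-FRET signal falls; potency is read from the fitted curve at half-maximal effect; plate controls were basal vehicle for no effect and high inhibitor control for full effect; nearly all actives have a fitted effect of over 50% in size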
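Steps: plate 2000 CHO-M1 cells per well and culture 16–30 h; add compound and lithium; incubate 30 min, 37C; add d2-IP1 tracer and Eu cryptate anti-IP1 antibody in lysis buffer; read after 10 min at room temperature.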
* = called active by the depositor; [ ] = dose if it differs, or a comment. This is a sample that favours compounds with a hit; in the whole collection about 3.4% have one here. Unless noted, calls follow the shape of the dose curve; as a rule, active = well fitted curve in the direction sought with a large enough effect; inconclusive = small, poorly fitted or top-dose-only effect, or another doubt; inactive = no such curve, though single readings can be large; an effect the other way counts as inactive or inconclusive.

What do the screens show for `CCCC/C=C/C(NC(=O)c1ccc(C(F)(F)F)cc1)c1ccccc1` (stereo not drawn)?
HTT ATP protect: -33.2%; IMPase Li cell: 1.5%

What do the screens show for `CCOc1ccc(NC(=O)COC(=O)C23CC4CC(CC(C4)C2)C3)c([N+](=O)[O-])c1`?
HTT ATP protect: 16.8%[1.9 µM]; IMPase cell inh: 0.6; NPSR antag: -11.2%; HTT aggregate: 26.1%; PNC assembly inh: 17.7; IMPase Li cell: -0.6%

What do the screens show for `COc1ccc(Oc2cnc3ccccc3n2)cc1`?
HTT ATP protect: -29.9%; NPSR antag: inconclusive; HTT aggregate: 11.2µM*; IMPase Li cell: -2.0%

How did CCOC(=O)c1c(C)[nH]c(C2=NNC(=NC3CC3)SC2)c1C do in these assays?
HTT ATP protect: -16.3%[10 µM]; NPSR antag: 22.1%; HTT aggregate: 19.4%; IMPase Li cell: 16.6%

Results for CC[C@H](C)[C@H](NC(N)=O)C(=O)Nc1ccccc1F ?
HTT ATP protect: -4.4%; NPSR antag: 5.1%; HTT aggregate: 15.8%; IMPase Li cell: -4.0%

How did Cc1cc(C)n2c(SCC(=O)Nc3cc(C)on3)nnc2n1 do in these assays?
HTT ATP protect: -11.5%[10 µM]; IMPase cell inh: -2.4; NPSR antag: 24.8%[46.1 µM]; HTT aggregate: -11.2%; PNC assembly inh: -100.0*; IMPase Li cell: 1.3%

What do the screens show for `CC(=O)c1cc2c(cc1NS(=O)(=O)c1ccccc1)OCO2`?
HTT ATP protect: -16.5%; IMPase cell inh: 5.0; NPSR antag: -18.1%[46.1 µM]; HTT aggregate: 7.6%[9.22 µM]; PNC assembly inh: -3.2; IMPase Li cell: 9.8%[38.3 µM]

How did CC(C)CN(C)c1nc(N)c(C(=O)N=C(N)N)nc1Cl do in these assays?
HTT ATP protect: 12.3%[1.9 µM]; IMPase cell inh: 10.9; NPSR antag: inconclusive; IMPase Li cell: 12.6%

How did Cc1ccc(C(=O)N/C(=C\c2ccc(-c3ccc(Br)cc3)o2)C(=O)NCCCN(C)C)cc1 do in these assays?
HTT ATP protect: 8.1%[10 µM]; NPSR antag: -41.9%; HTT aggregate: inconclusive; IMPase Li cell: 34.3%

What do the screens show for `Cn1c(=O)[nH]c(Nc2ccccc2)c([N+](=O)[O-])c1=O`?
NPSR antag: 6.7%; HTT aggregate: -0.4%; IMPase Li cell: 6.0%

How did Cc1ccc(S(=O)(=O)NC(=O)NC2CCCCC2)cc1 do in these assays?
HTT ATP protect: -21.3%; HTT aggregate: 20.0%

What do the screens show for `Cc1cc2cc3c(cc2nc1SCC(=O)O)CCC3`?
HTT ATP protect: -9.9%[10 µM]; NPSR antag: 58.4%; HTT aggregate: -10.6%[9.22 µM]; IMPase Li cell: 3.55µM*

How did O=C(O)[C@@H]1CSCN1 do in these assays?
HTT ATP protect: 29.6%; HTT aggregate: -4.0%

How did O=c1c(-c2cccs2)nc2cncnc2n1-c1ccccc1 do in these assays?
HTT ATP protect: -22.8%; IMPase Li cell: -15.1%

Results for C=CCOC(=O)C1=C(C)NC(SCC(=O)Nc2nccs2)=C(C#N)C1c1ccc(Cl)cc1 (stereo not drawn) ?
HTT ATP protect: -25.4%; IMPase cell inh: -2.0; NPSR antag: inconclusive; HTT aggregate: 13.5%; PNC assembly inh: 6.0; IMPase Li cell: 18.9%[38.3 µM]

What do the screens show for `O=C(NC1CC1)C1CCN(C2CCN(C(=O)c3ccc4cccc(F)c4n3)CC2)CC1`?
HTT ATP protect: 9.2%[10 µM]; NPSR antag: -6.3%; HTT aggregate: 0.0%[9.22 µM]; IMPase Li cell: 6.5%

What do the screens show for `CCCCn1ccnc1C(=O)c1cc(S(=O)(=O)N2CCOCC2)ccc1C`?
HTT ATP protect: -14.7%; IMPase cell inh: 2.6; NPSR antag: -5.0%[46.1 µM]; HTT aggregate: -31.5%; PNC assembly inh: inconclusive; IMPase Li cell: 26.1%[38.3 µM]

How did O=C(OCc1nc2ccccc2s1)c1cccc(S(=O)(=O)N2CCOCC2)c1 do in these assays?
HTT ATP protect: -27.2%; IMPase cell inh: 1.6; NPSR antag: inconclusive; HTT aggregate: -1.6%; PNC assembly inh: -100.0*; IMPase Li cell: -1.1%[38.3 µM]

Results for CCCc1nnc(NC(=O)c2c(O)c3c([nH]c2=O)CCCC3)s1 ?
HTT ATP protect: -8.2%; IMPase cell inh: -1.8; NPSR antag: -8.3%[46.1 µM]; HTT aggregate: -1.1%; PNC assembly inh: -113.7*; IMPase Li cell: -11.7%[38.3 µM]

What do the screens show for `COc1cccc(CSc2ccc(S(=O)(=O)N3CCOCC3)cc2C(=O)NCC2CCCO2)c1OC` (stereo not drawn)?
HTT ATP protect: -16.3%; NPSR antag: -1.6%; HTT aggregate: 12.6%; IMPase Li cell: 4.0%

How did CC1=C(C#N)C(NC(=O)C2CC2)(C(F)(F)F)C(=O)N1 (stereo not drawn) do in these assays?
HTT ATP protect: -55.0%[10 µM]; IMPase cell inh: 0.9; NPSR antag: -3.2%[46.1 µM]; HTT aggregate: 0.316µM*; PNC assembly inh: 7.2; IMPase Li cell: 18.0%[38.3 µM]

How did O=C(Nc1nc(-c2cccs2)cs1)c1cccc(S(=O)(=O)N2CCCCCC2)c1 do in these assays?
HTT ATP protect: -6.3%[10 µM]; IMPase cell inh: 8.1; NPSR antag: 10µM*; HTT aggregate: inconclusive; PNC assembly inh: -13.3; IMPase Li cell: 23.8%[38.3 µM]

Results for COc1ccc(OC)c2c1C(=O)c1ccccc1C2=O ?
HTT ATP protect: 1.2%; IMPase cell inh: -1.8; NPSR antag: -4.9%[46.1 µM]; HTT aggregate: -14.6%; PNC assembly inh: -27.1; IMPase Li cell: -17.7%[38.3 µM]

Results for Cc1c(Cl)c(-c2n[nH]c(=S)n2-c2ccc(F)cc2)nn1C ?
HTT ATP protect: 12.3%; IMPase cell inh: inconclusive; NPSR antag: inconclusive; HTT aggregate: 8.9%; PNC assembly inh: 10.2; IMPase Li cell: 11.2µM*

What do the screens show for `COc1ccc(Nc2c([N+](=O)[O-])ccc3c2=NC2(CCCCC2)N=3)cc1`?
HTT ATP protect: -16.9%; NPSR antag: 10µM*; HTT aggregate: 16.8%; IMPase Li cell: 50.1%

What do the screens show for `Cn1c(=O)c(-c2ccc(Cl)cc2)nc2cnc(Oc3cccc(Cl)c3)nc21`?
HTT ATP protect: 14.6%; IMPase Li cell: 12.6µM*

Compound activity deposited in PubChem BioAssay by National Center for Advancing Translational Sciences (NCATS).
